High-throughput results (PubChem)
Methyltransferases = Primary Screen for Target Class Profiling of Small Molecule Inhibitors of Methyltransferases. calls only at 40 µM. purified enzyme, MTase-Glo SAH luminescence; active compounds read low. 3.9% of 25,000 active; call rule not given here
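Each enzyme was reacted with SAM and its substrate, with compounds tested once at 40 uM; SAH formed was read by MTase-Glo luminescence.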
Calls only. Shown is part of a subset that was picked to be rich in hits.

Screening CCn1c(=O)n(CC)c2cc(S(=O)(=O)Nc3cccc(C)c3)ccc21 returned Methyltransferases inactive.
Screening O=C(O)[C@H]1C[C@@H](C(=O)NCc2ccncc2)CN(C2CCOCC2)C1 returned Methyltransferases inactive.
Screening CCOC(=O)c1cccc(N2C(=O)Cn3cccc3C2C(=O)NC2CCCCC2C)c1 (stereo not drawn) returned Methyltransferases inactive.
Oc1ccc(CC2NCCc3cc(O)c(O)cc32)cc1 (stereo not drawn) was read as Methyltransferases inactive.
Screening Cc1ccc(CNC(=O)CCCc2nnc3n4nc(-c5ccccc5)nc4c4ccccc4n23)cc1 returned Methyltransferases inactive.
For O=C(NC1CCN(CC(F)(F)F)CC1)c1ccc(-c2cccc(F)c2)nc1 the results were Methyltransferases inactive.
For CCC(C)NC(=O)c1ccc2c(=O)n(C)c3nn(CC(=O)c4ccc(C)cc4)c(=O)n3c2c1 (stereo not drawn) the results were Methyltransferases inactive.
`CCOc1ccccc1NC(=O)N1Cc2c(sc3c2CCCC3)-n2cccc2C1c1ccc(F)cc1` (stereo not drawn) gave Methyltransferases inactive.
Screening CCn1c(=O)c2ccnn2c2ccc(C(=O)O)cc21 returned Methyltransferases inactive.
COc1cccc(OC)c1-c1cc(C(=O)N[C@@H](CC(C)C)C(=O)O)nn1-c1ccnc2cc(Cl)ccc12 was read as Methyltransferases inactive.
Screening CC1COC2(CCN(c3nc(=O)c4cc(C(F)(F)F)cc([N+](=O)[O-])c4s3)CC2)O1 (stereo not drawn) returned Methyltransferases inactive.
`O=C(NCCc1ccc(Cl)cc1)c1ccc2c(=O)[nH]c3c(C(=O)NC4CCCC4)sc(=S)n3c2c1` gave Methyltransferases active.
For CC1CCC(NC(=O)CCCc2nnc3n4nc(-c5ccccc5)nc4c4ccccc4n23)CC1 (stereo not drawn) the results were Methyltransferases inactive.
COc1cc(N2CCC(N3CCN(C)CC3)CC2)ccc1Nc1ncc(Cl)c(-c2c[nH]c3ccccc23)n1 was read as Methyltransferases active.
`O=C(c1ccco1)N1c2ccccc2CC1c1nnc(C2CCOCC2)o1` (stereo not drawn) gave Methyltransferases inactive.
CC(C)C[C@H](C(=O)O)c1cc(-c2ccc(C(F)(F)F)cc2)cc(-c2ccc(C(F)(F)F)cc2)c1 was read as Methyltransferases active.
`COCCCN1C(=O)c2ccc(-c3ccco3)n2CC1(C)C(=O)NC1CCCCC1C` (stereo not drawn) gave Methyltransferases inactive.
`COc1cc(C(=O)O)ccc1NC(=O)[C@@H]1N[C@@H](CC(C)(C)C)[C@](C#N)(c2ccc(Cl)cc2F)[C@H]1c1cccc(Cl)c1F` gave Methyltransferases active.
For CC(C)c1nc2c(c(-c3ccc(O)cc3)n1)CCN(C(=O)C1CCCC1)CC2 the results were Methyltransferases inactive.
For COc1cccc(NC(=O)N2Cc3c(sc4c3CCCC4)-n3cccc3C2c2cccc(OC)c2)c1 (stereo not drawn) the results were Methyltransferases inactive.
Screening COc1ccc(-c2n[nH]n3c2nc(=O)c2ccc(C(=O)NCc4ccccc4F)cc23)cc1 returned Methyltransferases inactive.
`COc1cc2nc(-c3ccc(N4CCN(C)CC4)cc3)nc(NCCN3CCOCC3)c2cc1OC` gave Methyltransferases inactive.
`Cc1cc(Nc2nc(-c3ccccc3)nc3ccccc23)n[nH]1` gave Methyltransferases inactive.
CCOC(=O)C1CCCN(c2nc3c(-c4cccc(F)c4)nnn3c3ccc(Cl)cc23)C1 (stereo not drawn) was read as Methyltransferases inactive.
For O=C1CN(Cc2cccc(Cl)c2)S(=O)(=O)c2ccccc2N1Cc1ccc(Cl)cc1 the results were Methyltransferases inactive.
C=CCC1=C[C@]2(OC)[C@H](C)[C@@H](c3ccc4c(c3)OCO4)O[C@]2(OC)CC1=O was read as Methyltransferases inactive.
For C[C@@H]1CN(Cc2ccccc2)C[C@H]1c1nc2c(cnn2C2CCOCC2)c(=O)[nH]1 the results were Methyltransferases inactive.
`Cc1ccc(N2C(=O)c3cc4occc4n3CC2(C)C(=O)NC2CCCCC2)c(C)c1` (stereo not drawn) gave Methyltransferases inactive.
Screening CC(C)CCC1(O)C(=O)C(C)(C)C(O[C@@H]2O[C@H](CO)[C@@H](O)[C@H](O)[C@H]2O)C(C)(C)C1O (stereo partly drawn) returned Methyltransferases active.
Screening CCC1c2ccc(C)n2CCN1C(=O)NCc1ccc(F)cc1 (stereo not drawn) returned Methyltransferases inactive.
`CC1(C(=O)NCc2ccc(F)cc2)Cn2cnc(C(=O)NCCN3CCOCC3)c2C(=O)N1C1CC1` (stereo not drawn) gave Methyltransferases inactive.
`NCCCC(=O)N1CCCC2(Cc3ccccc3CN2C(=O)c2cccc(Cl)c2)C1` (stereo not drawn) gave Methyltransferases inactive.
`CCOC(=O)CCN(C(=O)c1ccc2c(c1)nc(CNc1ccc(C(=N)N)cc1)n2C)c1ccccn1` gave Methyltransferases active.
Screening COCc1noc(CCNc2nc(C)nc3c2cnn3C)n1 returned Methyltransferases inactive.
Screening N#CC(C#N)=C(N)/C(C#N)=C/c1ccc(O)cc1 returned Methyltransferases inactive.
Screening Cc1nc([C@](C)(O)CO)sc1-c1cnc(N)c(O[C@H](C)c2cc(F)ccc2-n2nccn2)c1 returned Methyltransferases active.
`CNC(=O)CN1CCC(Oc2cc3c(Nc4cccc(Cl)c4F)ncnc3cc2OC)CC1` gave Methyltransferases active.
For CCS(=O)(=O)c1cccc(-c2cc(C(=O)NC3CCN(C)CC3)c(C)c3[nH]c4ncc(C)cc4c23)c1 the results were Methyltransferases active.
CCn1cc(S(=O)(=O)N2CC(N(C3CCOCC3)S(C)(=O)=O)C2)cn1 was read as Methyltransferases inactive.
Screening CN(C)CC[C@H](CSc1ccccc1)Nc1ccc(S(=O)(=O)NC(=O)c2ccc(N3CCN(Cc4ccccc4-c4ccc(Cl)cc4)CC3)cc2)cc1[N+](=O)[O-] returned Methyltransferases active.
Cc1ccsc1CCNC(=O)Cn1c(=O)oc2cc(S(=O)(=O)N3CCCC3)ccc21 was read as Methyltransferases active.
For COc1ccc(CN2C(=O)c3cc4sccc4n3CC2(C)C(=O)NC2CCCCC2C)cc1 (stereo not drawn) the results were Methyltransferases inactive.
Screening CNC(=O)c1ccc(CN2CC3(CCN(C(C)=O)CC3)CC2C(=O)O)o1 (stereo not drawn) returned Methyltransferases inactive.
For C/C=C(\C)C(=O)O[C@@H]1CC2[C@@H](CC=C3C[C@@H](O[C@H]4C[C@H](OC)[C@H](O[C@H]5C[C@H](OC)[C@H](O[C@@H]6O[C@H](C)[C@@H](O[C@H]7C[C@H](OC)[C@H](O[C@@H]8O[C@H](CO)[C@@H](O)[C@H](O)[C@H]8O)[C@@H](C)O7)[C@H](OC)[C@H]6O)[C@@H](C)O5)[C@@H](C)O4)CC[C@@]32C)[C@@]2(O)CC[C@H](C(C)=O)[C@@]12C (stereo partly drawn) the results were Methyltransferases inactive.
CC(C)CC(=O)n1cc(C(N)=O)c(=O)cc1C(O)c1ccccc1 (stereo not drawn) was read as Methyltransferases inactive.
`CCN1CCN(C(=O)C2CCCN(Cc3ccncc3)CCC(=O)NCC2)CC1` (stereo not drawn) gave Methyltransferases inactive.
For COc1ncc(-c2ccc3nccc(-c4ccnnc4)c3c2)cc1NS(=O)(=O)c1ccc(F)cc1F the results were Methyltransferases active.
Screening CCOC(=O)c1cc2n(n1)CC(C)(C(=O)NCc1ccccc1OC)N(c1ccc3c(c1)OCO3)C2=O (stereo not drawn) returned Methyltransferases inactive.
`CCOc1ccc(C2c3cccn3-c3sc4c(c3CN2C(=O)Nc2ccccc2)CCCC4)cc1` (stereo not drawn) gave Methyltransferases inactive.
COC(=O)C(C)(N)Cc1ccc(O)cc1 (stereo not drawn) was read as Methyltransferases inactive.
